# Tau FP inhib – blocks human tau fibril formation measured by polarization | 0.39% of 280,000 active | Potency, µM (series often up to 57.7 µM), for the others: at the highest dose activity, negative = inhibition, actives largely listed as inhibitors | K18 P301L tau heparin fibrillization, Alexa594 FP, 6 h; also: potency is read from the fitted curve at half-maximal effect; nearly all actives have a fitted effect of over 55% in size
# Target sequence (P10636 561-689 P618L limits assumed): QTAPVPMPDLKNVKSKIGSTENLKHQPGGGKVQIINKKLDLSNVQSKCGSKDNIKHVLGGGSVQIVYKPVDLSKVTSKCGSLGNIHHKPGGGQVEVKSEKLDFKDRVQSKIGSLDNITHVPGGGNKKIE
#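 K18 P301L tau (15 uM unlabeled/0.24 uM Alexa 594-labeled, final) + compound + heparin 20 uM final; 100 mM NaOAc pH 7; 6 hr 37 C; ThT 30 uM final added, 1 hr RT; FP ex 555/em 632 nm.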
# Tau fluor counter – counter-screen for tau fibril formation inhibitors; tau K18 P301L Alexa594 fluorescence, heparin fibrillization; Potency, µM (titrated, usually from 57.7 µM), without a hit: top-dose activity change, negative = decrease; 0.93% of 280,000 active; AID 1463; also: potency is read from the fitted curve at half-maximal effect; nearly all actives have a fitted effect of over 55% in size
#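 Human K18 P301L tau (15 uM unlabeled plus 0.24 uM Alexa 594-labeled, final) in 100 mM sodium acetate pH 7 was mixed with compound and 20 uM heparin and incubated 6 hr at 37 C.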
# Tau ThT inhib – inhibitors of human tau fibril formation, thioflavin T binding. recombinant tau K18 P301L, heparin-induced fibrillization, ThT fluorescence. 2.1% of 270,000 active. Potency, µM (highest dose often 57.4 µM), without a hit: top-dose activity, negative = inhibition, hits mostly inhibitors. P10636; also: potency is read from the fitted curve at half-maximal effect; nearly all actives have a fitted effect of over 55% in size
#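 ThT emission at 510 nm, taken 1 hr after adding 30 uM dye, quantifies aggregates formed when 20 uM heparin acts on human tau K18 P301L for 6 hr at 37 C.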
# FBPA coupling cs – inhibits coupling enzyme system, counter-screen for aldolase hits; coupling enzyme system counterscreen, AmpLite Red fluorescence; activity change, negative = inhibition, % at 58.2 µM, hits read low; 0.67% of 290,000 active; in the data active = activity change below about -30%
#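 Compounds tested against the coupling enzymes alone at 57.5 uM final; readout was AmpLite Red fluorescence (525/598 nm) after 20 min at RT.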
# An asterisk follows results filed as active; ? = inconclusive; nt = no result given; [ ] = remark or other dose. Most compounds without a hit are left out; they make up all but 2.7% or so of the library. Unless noted, calls follow the shape of the dose curve; as a rule, active = well fitted curve in the direction sought with a large enough effect; inconclusive = small, poorly fitted or top-dose-only effect, or another doubt; inactive = no such curve, though single readings can be large; an effect the other way counts as inactive or inconclusive. % is scaled to controls: 0 for no effect and ±100 for the full control effect.
SMILES,Tau FP inhib,Tau fluor counter,Tau ThT inhib,FBPA coupling cs
CCOC(=O)c1ccc(Nc2cc(-c3ccccc3)nc(C)n2)cc1,?,-30%,?,nt
CCCC[C@]12Cc3ccccc3C(O1)c1c(cc(-c3ccccc3)oc1=O)O2,nt,nt,nt,-31*
COc1ccc(C(=O)c2ccccc2)c(O)c1,6%,1%,8%,-4
CC(=O)N=Cc1c(C)c(C#N)c(=O)n(C)c1O,-10%,-19%,?,-51*
Nc1cc(N)cc(-c2nc3ccccc3[nH]2)c1,6%,13µM*[quencher],13µM*,-5
CCC(=O)Nc1ccc(-c2csc(C)n2)cc1,7%,-8%,-13%,1
CC(=O)Nc1sc(N/N=C/c2ccc(C)cc2)nc1-c1ccc(C)cc1,1%,?,?,-3
Cn1c(CSCc2ccc(F)cc2)nnc1SCC(=O)Nc1cccc(C(=O)O)c1,-5%,-1%,-4%,2
COc1cc(/C=N\Nc2nc(-c3ccc(C)cc3)c(NC(C)=O)s2)ccc1O,6%,?,?,-3
CC(=O)Oc1ccc2oc(/C=C/N(C)C)c([N+](=O)[O-])c2c1,10%,-16%,28µM*,-1
Cc1ccc(-c2cc(-c3ccccc3Cl)c(C#N)c(N)n2)o1,-9%,-28%,32µM*,-2
Brc1ccc(N/N=C(/N=Nc2nn[nH]n2)c2ccccc2)cc1,?,8.9µM*[quencher],4.5µM*,-16
CC1=CC(=C2C(=O)c3ccccc3C2=O)C=C(C)N1Cc1ccco1,7%,-11%,18µM*,-5
CN(c1ncnc2onc(-c3cccc(Cl)c3)c12)C1CCCCC1,3%,-9%,-8%,nt
COc1ccc2nc3sc(C(=O)Nc4cc(Cl)c(OC)cc4OC)cc3cc2c1,?,-22%,?,nt
CCC(=O)Nc1cc(C(C)C)c(O)cc1C,4%,4%,1%,1
CC(C)C(=O)Nc1nnc(S(=O)(=O)N(C)Cc2ccc(F)cc2)s1,-2%,0%,6%,nt
Cc1ccc(NC(=O)/C(C#N)=C/c2ccc(-c3ccc(Cl)c(C(=O)O)c3)o2)cc1C,-2%,-2%,4.5µM*,nt
Cc1cc(SCC(=O)Nc2nsc(-c3ccc(C(C)(C)C)cc3)n2)nc2ccccc12,-3%,-13%,-13%,nt
COc1ccc(OC)c(C(=O)c2c(C)oc3cc([N+](=O)[O-])c(O)c([N+](=O)[O-])c23)c1,-6%,-25%,13µM*,-18
O=c1c2ccccc2nc2ccc(NCc3ccco3)nn12,22µM*,-22%,18µM*,0
Cc1cccc(NC(=O)c2sc3nc4c(cc3c2N)CN(Cc2ccccc2)CC4)c1,0%,-22%,-16%,nt
C/C(=N\Nc1nc2ccccc2[nH]1)c1ccc2c(c1)OCCO2,2%,?,14µM*,2
Cc1ccc2nc(-c3ccc(Br)o3)oc(=O)c2c1,0%,-2%,-14%,-3
O=C(N/N=C/c1ccc(O)c(O)c1)N/N=C/c1ccc(O)c(O)c1,nt,nt,nt,-8
SMILES,Tau FP inhib,Tau fluor counter,Tau ThT inhib,FBPA coupling cs
CCCCCCCCNC(=S)NCCN1CCCCC1,-2%,-16%,-4%,1
CCc1ccc(S(=O)(=O)/N=C2\C=C(NS(=O)(=O)c3ccccc3)C(=O)c3ccccc32)cc1,nt,nt,nt,-34*
O=c1c(N2CCN(c3cccc(Cl)c3)CC2)csc2ccc(Cl)cc12,-5%,-29%,8.9µM*,nt
Cc1ccc(-n2nc(C)c3c2OC(N)=C(C#N)C3c2ccoc2)cc1 (configuration not stated),?,?,13µM*,-13
O=[N+]([O-])c1cc2oc3c(c2c(C=NCc2ccccc2)c1O)CCCC3,?,-11%,5µM*,-29
COc1ccc(NC(=O)N2CCCC3(CCN(C(=O)c4ccncc4)CC3)C2)cc1,nt,nt,nt,-1
CC(/C=N\Nc1nnc2c(n1)[nH]c1c(C)cccc12)=C\c1ccco1,12%,?,1.4µM*,0
O=C(CSC1=Nc2ccccc2N=C(c2ccc(F)cc2)C1)NCc1ccccc1,-9%,-6%,-2%,nt
Cc1cccc2nc(-c3ccco3)c(Nc3ccc4c(c3)OCCO4)n12,9%,-22%,-16%,0
Nc1cc(N2CCCC2)c(Cl)cc1[N+](=O)[O-],0%,-26%,16µM*,-9
O=C(NCCNc1ccc([N+](=O)[O-])cc1)c1ccc(Cl)cc1,-1%,-29%,8.9µM*,-1
C[C@H]1Cc2c(COc3ccccc3)nc3c(c2CO1)CN(C(=O)c1cccnc1)CC3,4%[11.6 µM],6%[11.6 µM],11%[11.5 µM],1

# Screening results from PubChem.
